Reference: PubChem BioAssay (NCI)
Compounds without any hit were thinned out: in the full panel of roughly 79,000, 15% have a hit. Calls of active or inactive are those of the source. No stated cut-off is given here; in the data, active means growth inhibition above about 70%; inactive means the rest.

Assays:
[1] = NCI Yeast Anticancer Drug Screen. Data for the rad50 strain (AID 155);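 further: 0% = growth of vehicle-only cultures of the same strain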; conditions: S. cerevisiae rad50 strain growth inhibition, hits give high values
How it was run: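 A DNA repair-deficient yeast mutant serves as the test organism; compound-induced growth inhibition is calculated against vehicle-treated cells.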

[2] = NCI Yeast Anticancer Drug Screen. Data for the mec2-1 strain (AID 157); conditions: S. cerevisiae mec2-1 strain, hits give high values
How it was run: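 Compounds were applied to mec2-1 yeast cells. Their growth was then compared with that of vehicle-treated cultures to give growth inhibition.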

[3] = NCI Yeast Anticancer Drug Screen. Data for the sgs1 mgt1 strain (AID 161);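 further: 0% = growth of cultures given vehicle only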; conditions: S. cerevisiae sgs1 mgt1 strain, hits give high values
How it was run: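 Yeast cells carrying a defined DNA-repair defect were exposed to test compounds. Growth inhibition was measured relative to vehicle-treated controls.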

[4] = NCI Yeast Anticancer Drug Screen. Data for the cln2 rad14 strain (AID 165);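 further: 0% = growth equal to vehicle treated cultures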; conditions: S. cerevisiae cln2 rad14 strain, hits give high values
How it was run: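 Strain: cln2 rad14 yeast, altered in cell cycle control and DNA damage repair. Read-out: growth inhibition vs vehicle.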

[5] = NCI Yeast Anticancer Drug Screen. Data for the bub3 strain (AID 167); conditions: S. cerevisiae bub3 mutant strain, hits give high values
How it was run: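 Inhibition values come from growth of compound-treated mutant yeast normalised to vehicle-treated controls.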

[6] = NCI Yeast Anticancer Drug Screen. Data for the mlh1 rad18 strain (AID 175); conditions: S. cerevisiae mlh1 rad18 strain growth inhibition, hits give high values
How it was run: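 A repair-deficient yeast strain is exposed to test compound, and growth is scored relative to vehicle-treated controls.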

[7] = at 5.0 µM (retest, dose inferred, filed as 0.5)
[8] = at 50.0 µM (retest, dose inferred, filed as 5.0)

Measured: growth inhibition

Cc1cc(C)c2c(c1)sc1nncn12
inactive: [1]; [7] 62% | [2]; [7] 57% | [3]; [7] 53% | [4]; [7] 46%
active: [1]; [8] 96% | [1]; at 50.0 µM 97.9% | [2]; [8] 96% | [2]; at 50.0 µM 97.8% | [3]; [8] 97% | [3]; at 50.0 µM 96% | [4]; [8] 96% | [4]; at 50.0 µM 97.6% | [5]; [7] 70% | [5]; [8] 97% | [5]; at 50.0 µM 98.9% | [6]; [7] 93% | [6]; [8] 97% | [6]; at 50.0 µM 98.9%

O=C1CC2(CCCC2)C(=O)N1c1ccc(N2C(=O)CC3(CCCC3)C2=O)cc1
inactive: [1]; [7] 3% | [1]; [8] -10% | [1]; at 50.0 µM -11.8% | [2]; [7] -3% | [2]; [8] -12% | [2]; at 50.0 µM 6.95% | [3]; [7] -1% | [3]; [8] -7% | [3]; at 50.0 µM -22.4% | [4]; [7] -5% | [4]; [8] -7% | [4]; at 50.0 µM 44.1% | [5]; [7] 0% | [5]; [8] -4% | [5]; at 50.0 µM -0.9% | [6]; [7] 1% | [6]; [8] -5% | [6]; at 50.0 µM -11.7%

CCCCN(C(=O)c1ccccc1)C1CCC(=O)c2[nH]c3ccccc3c21 (stereo not given)
inactive: [1]; [7] -3% | [1]; [8] 1% | [2]; [7] -15% | [2]; [8] -28% | [3]; [7] -7% | [3]; [8] 20% | [4]; [7] -13% | [4]; [8] -1% | [5]; [7] -18% | [5]; [8] 12% | [6]; [7] 2% | [6]; [8] -15% | [6]; at 50.0 µM 69.5%
active: [1]; at 50.0 µM 85.5% | [2]; at 50.0 µM 89.3% | [3]; at 50.0 µM 76% | [4]; at 50.0 µM 83.5% | [5]; at 50.0 µM 80.6%

Cc1ccc(C)c(C2CCCCC2O)c1 (stereo not given)
inactive: [1]; [7] -1% | [1]; [8] -80% | [1]; at 50.0 µM 4.5% | [2]; [7] -8% | [2]; [8] -25% | [2]; at 50.0 µM -11.7% | [3]; [7] -1% | [3]; [8] -23% | [3]; at 50.0 µM -9.1% | [4]; [7] 9% | [4]; [8] -5% | [5]; [7] -13% | [5]; [8] -87% | [5]; at 50.0 µM 51.1% | [6]; [7] 0% | [6]; [8] -40% | [6]; at 50.0 µM -16.1%
active: [4]; at 50.0 µM 71.5%

Cc1ccc(S(=O)(=O)NNC2Oc3cc4c(cc3C(c3ccccc3O)C2C)OCO4)cc1 (stereo not given)
inactive: [1]; [7] -12% | [2]; [7] -3% | [3]; [7] -2% | [4]; [7] 19% | [5]; [7] -11% | [6]; [7] 22%
active: [1]; [8] 98% | [1]; at 50.0 µM 97.4% | [2]; [8] 98% | [2]; at 50.0 µM 95.7% | [3]; [8] 98% | [3]; at 50.0 µM 95.7% | [4]; [8] 97% | [4]; at 50.0 µM 97% | [5]; [8] 98% | [5]; at 50.0 µM 96.2% | [6]; [8] 97% | [6]; at 50.0 µM 96.2%

Oc1cc(C(c2ccccc2)c2ccccc2)c2ccccc2c1O
inactive: [1]; [7] 17% | [1]; [8] 1% | [2]; [7] 26% | [2]; [8] 8% | [3]; [7] 20% | [3]; [8] 1% | [4]; [7] 13% | [4]; [8] 0% | [5]; [7] 10% | [5]; [8] 2% | [6]; [7] 34% | [6]; [8] 1%
active: [1]; at 50.0 µM 97.6% | [2]; at 50.0 µM 98.5% | [3]; at 50.0 µM 98.5% | [4]; at 50.0 µM 97.7% | [5]; at 50.0 µM 98.2% | [6]; at 50.0 µM 97.8%

CCCCCCCCS(=O)(=O)Nc1ccccc1
active: [1]; [8] 98% | [1]; at 50.0 µM 99.3% | [2]; [8] 99% | [2]; at 50.0 µM 99.2% | [3]; [8] 99% | [3]; at 50.0 µM 99.3% | [4]; [8] 99% | [4]; at 50.0 µM 99.4% | [5]; [8] 99% | [5]; at 50.0 µM 99.1% | [6]; at 50.0 µM 99.1%
inactive: [1]; [7] 11% | [2]; [7] 0% | [3]; [7] 6% | [4]; [7] 4% | [5]; [7] 4% | [6]; [7] -5% | [6]; [8] 61%

c1ccc(CCN(Cc2nc3ccccc3[nH]2)Cc2nc3ccccc3[nH]2)cc1
inactive: [1]; [7] 3% | [2]; [7] -3% | [3]; [7] -3% | [4]; [7] -12% | [5]; [7] 0% | [6]; [7] -3%
active: [1]; [8] 90% | [1]; at 50.0 µM 94.7% | [2]; [8] 92% | [2]; at 50.0 µM 93.2% | [3]; [8] 90% | [3]; at 50.0 µM 96% | [4]; [8] 93% | [4]; at 50.0 µM 82.6% | [5]; [8] 95% | [5]; at 50.0 µM 89.2% | [6]; [8] 91% | [6]; at 50.0 µM 95.5%

CC1OC(c2ccc3c(c2)OCO3)OC1C (stereo not given)
active: [4]; at 50.0 µM 70.7%
inactive: [1]; [7] 1% | [1]; [8] 0% | [1]; at 50.0 µM -21.6% | [2]; [7] -4% | [2]; [8] -7% | [2]; at 50.0 µM 20.1% | [3]; [7] -4% | [3]; [8] -5% | [3]; at 50.0 µM 24.6% | [4]; [7] 0% | [4]; [8] -2% | [5]; [7] -8% | [5]; [8] -23% | [5]; at 50.0 µM 25% | [6]; [7] 2% | [6]; [8] 0% | [6]; at 50.0 µM 64.7%

CC(=O)OCC1OC(N2CCc3cc([N+](=O)[O-])ccc32)C(OC(C)=O)C(OC(C)=O)C1OC(C)=O (stereo not given)
inactive: [1]; [7] 2% | [1]; [8] -4% | [1]; at 50.0 µM -15.4% | [2]; [7] -19% | [2]; [8] 20% | [2]; at 50.0 µM -1.35% | [3]; [7] 3% | [3]; [8] 23% | [3]; at 50.0 µM -9.2% | [4]; [7] 7% | [4]; [8] -3% | [4]; at 50.0 µM 41.9% | [5]; [7] 3% | [5]; [8] 1% | [5]; at 50.0 µM -3.25% | [6]; [7] 11% | [6]; [8] 18% | [6]; at 50.0 µM -16.8%
